High-throughput results (PubChem)
Tau fibril FP = qHTS for Inhibitors of Tau Fibril Formation, Fluorescence Polarization; Microtubule-associated protein tau (Homo sapiens), P10636; hit rate 0.39% among 280,000; K18 P301L tau heparin fibrillization, Alexa594 FP, 6 h; Potency, µM (highest dose often 57.7 µM), inactives show top-dose activity, negative = inhibition, usual class: inhibitors; also: potency is read from the fitted curve at half-maximal effect; nearly all actives have a fitted effect of over 55% in size
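Heparin (20 uM) drove fibril formation of recombinant tau K18 P301L, 15 uM unlabeled with 0.24 uM Alexa 594 label, for 6 hr at 37 C in 100 mM sodium acetate pH 7. Fluorescence polarization (555/632 nm) read 1 hr after 30 uM ThT.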
Tau fluor cs = Counterscreen qHTS for Inhibitors of Tau Fibril Formation, Fluorescence Polarization | tau K18 P301L Alexa594 fluorescence, heparin fibrillization | Potency, µM (series often up to 57.7 µM), for inactives: top-dose activity change, negative = decrease | hit rate 0.93% among 280,000; also: potency is read from the fitted curve at half-maximal effect; nearly all actives have a fitted effect of over 55% in size
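Human tau K18 P301L (15 uM unlabeled, 0.24 uM Alexa 594-labeled) in 100 mM sodium acetate pH 7 with 20 uM heparin, 6 hr at 37 C. ThT 30 uM added, 1 hr ambient; Alexa 594 FP and total fluorescence read at 555/632 nm.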
PNC assembly inh = High Content Assay for Compounds that inhibit the Assembly of the Perinucleolar Compartment | PC3M PTB-GFP, PNC prevalence imaging, 16 h; hits give low values | activity change (PNC), negative = inhibition, % at 10 µM | hit rate 3.1% among 140,000 | AID 2417, 2010;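 active = readout at or below -70, meaning at least 70% loss of cells showing the perinucleolar compartment, a nuclear body marking cancer cells; inconclusive = readout between -30 and a set limit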;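 also: plate controls were DMSO wells for no effect and camptothecin positive control wells for full effect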
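Compounds are pinned in duplicate onto adhered PC3M cells stably expressing GFP-tagged PTB and incubated 16 h at 37 C. Cells are then fixed, nuclei stained with Hoechst, and PNC-positive cells counted.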
Tau ThT inhib = qHTS for Inhibitors of Tau Fibril Formation, Thioflavin T Binding | Microtubule-associated protein tau (Homo sapiens), P10636 | recombinant tau K18 P301L (four-repeat tau fragment), heparin-induced fibrillization, ThT fluorescence | Potency, µM (titrated, usually from 57.4 µM), for the others: top-dose activity, negative = inhibition, actives largely listed as inhibitors | hit rate 2.1% among 270,000; also: potency is read from the fitted curve at half-maximal effect; nearly all actives have a fitted effect of over 55% in size
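Aggregation was driven by heparin (20 uM final) acting on recombinant tau […] bearing P301L in 100 mM sodium acetate pH 7; fibrils were detected with Thioflavin T.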
KDM4E inh = qHTS Assay for Inhibitors of Human Jumonji Domain Containing 2E (JMJD2E); AID 2147, 2009; Potency, µM (highest dose often 57.1 µM), for inactives: at the highest dose activity change, negative = inhibition, most hits filed as inhibitors; Lysine-specific demethylase 4E (Homo sapiens), B2RXH2; JMJD2E catalytic domain, FDH-coupled NADH fluorescence (FDH is formaldehyde dehydrogenase); hit rate 1.6% among 230,000; active = well fitted inhibition curve with a large enough effect, not every such curve was filed as active; inconclusive = small, poorly fitted or top-dose-only effect, or another doubt; inactive = no such curve, though single readings can be large or run the other way;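 also: potency is read from the fitted curve at half-maximal effect; 0% = wells with enzyme and -100% = buffer wells without enzyme; nearly all actives have a fitted effect of over 50% in size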
Target sequence (B2RXH2 1-337 limits assumed): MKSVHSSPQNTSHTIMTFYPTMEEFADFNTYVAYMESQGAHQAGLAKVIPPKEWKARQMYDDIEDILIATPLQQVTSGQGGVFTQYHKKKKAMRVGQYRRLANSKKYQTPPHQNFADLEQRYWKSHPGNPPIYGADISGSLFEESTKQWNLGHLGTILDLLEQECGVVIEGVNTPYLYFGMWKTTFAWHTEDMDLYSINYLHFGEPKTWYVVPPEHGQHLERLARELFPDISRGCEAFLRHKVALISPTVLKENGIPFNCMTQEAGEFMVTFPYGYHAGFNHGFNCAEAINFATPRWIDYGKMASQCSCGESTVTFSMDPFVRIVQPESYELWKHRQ
NPSR antag = qHTS Assay for Antagonists of the Neuropeptide S Receptor: cAMP Signal Transduction; Q6W5P4; CHO-NPSR cells, cAMP TR-FRET, antagonist mode; Potency, µM (doses to about 38.3 µM), for inactives: top-dose activity change, negative = inhibition, most hits filed as inhibitors; hit rate 1% among 220,000; AID 1461, 2008; also: potency is read from the fitted curve at half-maximal effect; nearly all actives have a fitted effect of over 50% in size
Target sequence (Q6W5P4 whole entry, looked up): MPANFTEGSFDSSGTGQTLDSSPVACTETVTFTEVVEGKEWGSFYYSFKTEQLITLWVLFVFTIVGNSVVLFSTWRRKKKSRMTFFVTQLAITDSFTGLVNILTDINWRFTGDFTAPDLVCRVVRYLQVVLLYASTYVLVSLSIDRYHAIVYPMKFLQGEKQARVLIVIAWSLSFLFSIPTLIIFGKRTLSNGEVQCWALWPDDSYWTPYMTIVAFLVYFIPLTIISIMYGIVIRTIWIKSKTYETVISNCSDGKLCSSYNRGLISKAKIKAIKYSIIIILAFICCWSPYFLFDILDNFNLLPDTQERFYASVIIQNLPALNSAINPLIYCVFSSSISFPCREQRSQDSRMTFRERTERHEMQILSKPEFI
* marks the source's active call; other numbers are inactive results; ? = inconclusive; / = no result given; [ ] = remark or other dose. Sampled rows, rich in hits. Any-hit rate of the full collection: about 5.1%. Unless noted, calls follow the shape of the dose curve; as a rule, active = well fitted curve in the direction sought with a large enough effect; inconclusive = small, poorly fitted or top-dose-only effect, or another doubt; inactive = no such curve, though single readings can be large; an effect the other way counts as inactive or inconclusive. Unless noted, % is scaled to controls: 0 for no effect and ±100 for the full control effect.

SMILES	Tau fibril FP	Tau fluor cs	PNC assembly inh	Tau ThT inhib	KDM4E inh	NPSR antag
O=C(O)c1ccc(C(=O)c2ccc3c(c2)C(=O)N(CC2CCCO2)C3=O)cc1 (centres undefined)	-1.2%	-1.8%	/	-6.2%	-18.1%	9.7%
COc1ccc(S(=O)(=O)N2CCC(c3nc4ccccc4s3)CC2)cc1OC	1.8%	-0.1%	/	3.0%	/	/
CCOc1cc2c(cc1OCC)C(c1ccccc1)N(c1ccccc1)C(=O)C2 (centres undefined)	-1.1%	4.3%	-92.9*	-7.7%	1.1%	-7.1%
O=C(CSc1cn(CCNC(=O)c2c(F)cccc2F)c2ccccc12)Nc1ccccc1F	-4.6%	?	/	?	/	/
CCN(CC)S(=O)(=O)c1ccc(N)cc1	-2.0%	-3.0%	/	0.6%	9.1%	-10.0%
Oc1c(C=Nc2cccnc2)sc2ccccc12	10.6%	-12.3%	?	12.6µM*	?	?
CNC(=S)N(CCc1c(C)[nH]c2ccccc12)Cc1ccco1	7.2%	-29.1%	/	-11.2%	-24.6%	-20.6%
Cc1c(N2C(=O)/C(=C\c3ccccc3O)SC2=S)c(=O)n(-c2ccccc2)n1C	?	-25.6%	/	31.6µM*	1.0%	?
O=c1oc2ccc3ccccc3c2cc1-c1nnc(Nc2ccccc2F)s1	-18.0%	-27.0%	/	?	/	/
Cc1cccc(N=C2NN=C(c3c(C)[nH]c4ccccc34)CS2)c1	-8.5%	-1.2%	-18.2	-0.4%	0.7%	-56.8%
Cc1ccc(C2C=C(c3ccc(Cl)cc3)Nc3nc(NC(=O)c4ccco4)nn32)cc1 (centres undefined)	?	-18.5%	/	?	/	/
CC(C)(C)NC(=O)NC(=O)CSc1ncn[nH]1	0.2%	0.3%	/	-2.9%	-3.9%	14.8%
CC1CC(C)CN(S(=O)(=O)c2ccc(C(=O)Nc3sccc3C(N)=O)cc2)C1 (centres undefined)	?	-13.3%	-1.9	9.3%	/	?
O=c1c2c3nc4ccccc4nc3n(Cc3ccccc3)c2ncn1Cc1ccco1	?	-17.8%	-22.1	?	5.1%	10µM*
C/C(=C\c1ccccc1)C(=O)N1CCN(c2cccc(C(F)(F)F)c2)CC1	5.4%	-15.7%	-91.0*	?	-10.2%	-10.1%
Cc1ccn2c(Nc3ccc4c(c3)OCCO4)c(-c3ccc(Cl)s3)nc2c1	?	7.08µM*[quencher]	/	?	/	/
Cc1cccc(NC(=O)c2nc[nH]c2C(=O)N[C@@H](C)C(=O)OCc2ccccc2)c1	14.1µM*	?	/	-0.2%	-20.2%	-14.4%
Cc1cccc(C(=O)Nc2ccc(O)c3c(=O)cc(-c4ccccc4Cl)oc23)c1	-4.5%	-26.7%	60.3	-21.1%	21.4%	-7.5%
CC(=O)Oc1c(Cl)cc(Cl)cc1/C=C/c1ccc2ccccc2n1	-8.6%	-18.7%	-19.4	-18.0%	-25.2%	?
Cc1cccc(Nc2nc(-c3ccc4c(c3)OCCO4)cs2)c1	4.3%	12.6µM*[quencher]	21.8	7.08µM*	-9.0%	-4.6%[46.1 µM]
CCOC(=O)c1cc2occc2n1CC(=O)N1CCCc2ccccc21	-12.2%	1.6%	-83.6*	-2.8%	-4.3%	?
CC(=O)c1c(C)[nH]c(C(=O)Nc2cccc(S(=O)(=O)N(C)c3ccccc3)c2)c1C	28.2µM*	14.1µM*[quencher]	/	-16.5%	?	-37.3%
O=C(N/N=C/c1ccc(O)c(O)c1O)/C(=C/c1ccc([N+](=O)[O-])cc1)NC(=O)c1ccccc1	8.91µM*	?	28.1	3.55µM*	10µM*	-9.4%[46.1 µM]
Cc1ccc(Nc2n[nH]c(C)c2[N+](=O)[O-])cc1	-1.7%	-18.0%	58.1	?	-5.4%	22.1%
COC(=O)CCCCC1SCC(NC(=O)OC)C1NC(=O)OC (centres undefined)	5.2%	4.6%	-86.0*	-2.3%	2.7%	-1.1%[7.67 µM]
SMILES	Tau fibril FP	Tau fluor cs	PNC assembly inh	Tau ThT inhib	KDM4E inh	NPSR antag
Cc1ccc(NCC(=O)N/N=C/c2cc3ccccc3nc2Cl)cc1	1.8%	?	-13.2	17.8µM*	-11.3%	-12.0%[46.1 µM]
C=CCC(C)(O)c1ccsc1 (centres undefined)	-1.8%	2.1%	/	0.9%	5.6%	/
O=Nc1ccc(NOC(=O)c2ccc(Br)cc2)cc1	2.6%	-4.4%	52.8	-15.5%	6.9%	-1.1%[46.1 µM]
COc1ccccc1Nc1c2c(nc3ccc(NC(=O)c4ccc(N(C)C)cc4)cc13)CCCC2	-0.5%	11.2µM*[quencher]	/	15.8µM*	/	/
CCn1nnnc1SCC(=O)Nc1ccc(OC)cc1	5.2%	2.1%	-100.0*	-3.9%	7.9%	-0.8%[46.1 µM]
COc1ccc(OC)c(C2CC(=O)NC(SC)=C2C#N)c1 (centres undefined)	-9.9%	-8.3%	16.7	-10.9%	0.3%	-1.7%[46.1 µM]
CN(C)c1ccc(CN(CC2CCCO2)C(=O)COc2ccccc2Cl)cc1 (centres undefined)	3.6%	-13.8%	/	-12.1%	/	/
COc1cc(CCC(=O)NCc2ccc3c(c2)CCN3C(=O)c2cccc(C)c2)cc(OC)c1OC	5.0%	4.3%	/	-1.5%	/	/
Cc1ccccc1OCC(=O)N/N=C1\SCC(=O)N1Cc1ccccc1	0.5%	2.2%	-12.0	6.1%	2.4%	11.4%
Cc1cc(C)nc(NS(=O)(=O)c2ccc(NC(=O)CN3C(=O)c4ccccc4C3=O)cc2)n1	-5.2%	-12.6%	-92.4*	-10.8%	4.6%	-5.4%[46.1 µM]
Cc1ccc(C(=O)ONc2ccc(N=O)cc2)cc1	-2.6%	-12.0%	-117.0*	-26.8%	3.1%	-19.3%[46.1 µM]
CCc1cccc(C)c1NC(=O)c1cc(S(=O)(=O)N(C)Cc2ccccc2)ccc1F	8.7%	-25.7%	/	-15.6%	/	/
CCOc1ccc(/C=C2/C(=N)N3OC(C)=CC3=NC2=O)cc1OC	-2.6%	-6.6%	/	?	?	-10.7%
COc1ccc(OC)c(NC(=O)[C@H](CSCc2ccccc2)N2Cc3ccccc3C2=O)c1	8.0%	?	/	-11.2%	/	/
Clc1ccc(Nc2c(-c3ccccc3Cl)nc3ccc(Cl)cn23)cc1	6.0%	-20.4%	/	0.2%	/	/
CCSc1nn(CC(=O)Nc2cccc(CC)c2)c(N)c1S(=O)(=O)c1ccccc1	?	17.8µM*[quencher]	/	-6.8%	/	/
COc1cccc(NC(=O)Nc2cc(-c3cn4cccnc4n3)ccc2C)c1	?	-13.0%	/	-7.7%	/	/
COc1ccc(N(C(=O)/C=C\C(=O)Nc2ccc(Cl)cc2)C(C(=O)NCc2ccco2)c2ccc(C)cc2)cc1 (centres undefined)	-3.6%	-19.3%	/	-2.5%	/	/
N#Cc1c(NC(=O)CSc2nc(-c3ccco3)cc(C(F)(F)F)n2)sc2c1CCCC2	-2.3%	-11.8%	-83.8*	4.4%	-19.2%	-3.1%[46.1 µM]
CCCn1c(=O)c2c(c3ccccc31)OC(C)C(=O)N2 (centres undefined)	-11.8%	1.8%	-88.3*	7.5%	18.7%	0.1%[46.1 µM]
